PubChem BioAssay

Test: CREB reporter modulators under forskolin, primary screen, cell-based, PC12, CRE-LacZ reporter, forskolin-stimulated (AID 1146);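 further: PC12 cells with 6xCRE LacZ reporter stimulated by forskolin 10 µM; beta-galactosidase reporter signal reflecting CREB driven transcription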
Conditions: luminescence, 4.5 h, higher = more signal, called active from +8 up or from −8 down

z-score, inactive:
CC#CCO[Si](C#Cc1ccccc1)(C(C)C)C(C)C 0.852
CC(=O)N1CC2(CC2)CC1c1ccccc1 (stereo unspecified) -0.366
COCCOC(=O)N1C(=O)[C@@]2(c3cc(C#CCC(C(=O)OC)C(=O)OC)ccc31)[C@H](c1ccc(OCCO)cc1)N1[C@H](c3ccccc3)[C@H](c3ccccc3)OC(=O)[C@H]1[C@@H]2C(=O)N1CCc2cc(OC)c(OC)cc2C1 0.936
C=CCC(OC(C)=O)[C@@H]1[C@@H](N(Cc2cccc3ccccc23)C(=O)Cc2ccc(F)cc2)c2cc(OCCCO)ccc2N1C(=O)c1ccc2ccccc2c1 (stereo partly specified) 1.06
CN1C2C=C(CCCO)C(C3C(=O)N(C(N)=O)C(=O)C32)C1C1CC1 (stereo unspecified) 0.373
CCCN1C(=O)[C@]2(Cc3ccccc31)N=C(c1ccc(OCCCO)cc1)O[C@@H]2c1ccccc1 -0.647
NCCCCCNC(=O)[C@@H]1C[C@@H]2C(=O)N[C@@H](CCCCN)C(=O)N2[C@@H]1c1ccc(O)cc1 -0.878
Cc1ccc(C(C)CC(O)C2C=CC3C(=O)N(c4ccccc4)C(=O)C3N2Nc2ccccc2)o1 (stereo unspecified) 0.367
CCCNC(=O)[C@@H]1c2ccccc2C(=O)N(Cc2ccc(OC(F)(F)F)cc2)[C@H]1c1ccc(CO)cc1 -0.283
CC(C)C(CO)N1C(=O)[C@@H]2[C@H]3C(=O)OCC=C[C@H]3OC23C=CCN(c2ccc(Cl)cc2)C(=O)[C@@H]13 (stereo partly specified) -0.652
CC(C)c1ccc(NN2C(C(O)c3ccc(F)cc3)C=CC3C(=O)N(c4ccccc4)C(=O)C32)cc1 (stereo unspecified) 0.3
